From PubChem BioAssay AID2642 (Johns Hopkins Ion Channel Center, 2010)
In all, about 310,000 compounds went through this assay and about 3,900 (1.3%) were called active.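 The calls were made as follows: active = compounds whose thallium flux B-score, printed positive for inhibition, exceeds three library SD while starting fluorescence stays within three; inactive = the rest.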 Many of the other results were omitted from the sample, so actives are more common in it than they were.

Each compound was assayed against Potassium voltage-gated channel subfamily KQT member 1 (Homo sapiens) (UniProt P51787) (assay: inhibitors of human KCNQ1 channel, primary screen, cell-based, thallium flux, high-throughput (AID 2642;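 also: channel opened by potassium depolarization with thallium stimulus after 20 min compound exposure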)). Settings: CHO-K1 KCNQ1, FluxOR thallium flux fluorescence, at 10 µM; hits give high values.
Sequence of Potassium voltage-gated channel subfamily KQT member 1 (Homo sapiens) (P51787 whole entry, looked up): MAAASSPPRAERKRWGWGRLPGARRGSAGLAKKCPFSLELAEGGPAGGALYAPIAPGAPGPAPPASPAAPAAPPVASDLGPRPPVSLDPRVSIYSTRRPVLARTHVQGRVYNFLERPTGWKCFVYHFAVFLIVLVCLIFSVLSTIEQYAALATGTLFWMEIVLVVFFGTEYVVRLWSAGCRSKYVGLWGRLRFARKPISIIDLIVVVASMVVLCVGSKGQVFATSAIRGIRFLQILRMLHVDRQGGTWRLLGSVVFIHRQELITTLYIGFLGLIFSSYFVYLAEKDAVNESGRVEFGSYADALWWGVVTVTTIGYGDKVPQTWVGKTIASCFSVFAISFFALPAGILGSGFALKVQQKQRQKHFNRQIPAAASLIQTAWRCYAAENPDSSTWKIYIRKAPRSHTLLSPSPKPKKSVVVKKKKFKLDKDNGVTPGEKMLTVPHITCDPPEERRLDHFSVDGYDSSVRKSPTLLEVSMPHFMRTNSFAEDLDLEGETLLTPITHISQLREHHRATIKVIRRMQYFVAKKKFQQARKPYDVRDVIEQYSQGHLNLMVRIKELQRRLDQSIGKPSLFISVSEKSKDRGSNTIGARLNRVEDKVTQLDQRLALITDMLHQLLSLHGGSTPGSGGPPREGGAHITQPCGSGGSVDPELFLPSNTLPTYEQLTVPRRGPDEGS

Row | SMILES | B-score
1 | COc1cccc(NC(C)=[N+](C)CCNS(=O)(=O)c2ccc(Cl)cc2)c1 | 6 (active)
2 | COCCN(C(=S)Nc1cccc(Cl)c1C)C(C)c1ccco1 (stereo not given) | inactive
3 | N#CC1=C(SCc2ccccc2)NC(=O)C(C#N)C12CCCC2 (stereo not given) | inactive
4 | Cc1ccc(C)c(N2CCN(C(=O)CCCn3c(=O)c4cccn4c4cccnc43)CC2)c1 | inactive
5 | O=S(=O)(NCc1ccc(Cl)cc1Cl)c1cccs1 | inactive
6 | CN(C)N(C)C(=O)C(O)(c1ccccc1)c1ccccc1 | inactive
7 | NC(=O)c1ncc(C(F)(F)F)cc1Oc1ccc(F)cc1 | inactive
8 | CCC(=O)OCc1c(C(F)(F)F)nn(C)c1Oc1cccc(C(F)(F)F)c1 | inactive
9 | O=C1CCC(=O)N1c1ccc(NCCc2ccccc2F)c([N+](=O)[O-])c1 | inactive
10 | O=C(O)CN1CCN(C(c2ccccc2)c2ccccc2)CC1 | inactive
11 | CCC(=O)c1ccc(OCC(O)Cn2nc(C)c(C(C)=O)c2C)cc1 (stereo not given) | inactive
12 | Cc1nc(N2CCOCC2)c2c(C)c(C(=O)Nc3ccc(C(F)(F)F)cc3)sc2n1 | inactive
13 | COc1ccc(S(=O)(=O)N2CCN(C(=S)NCC3CCCO3)CC2)cc1OC (stereo not given) | inactive
14 | CCc1ccc(NC(=O)CCNS(=O)(=O)c2cccs2)cc1 | inactive
15 | CC(C)(C)NS(=O)(=O)CC12CCC(CC1=O)C2(C)C (stereo not given) | inactive
16 | Cc1occc(=O)c1OCc1ccc(F)cc1 | inactive
17 | CCN1CCN(CCNC(=O)c2ccc(/C=C3/Sc4ccccc4N(Cc4cccc(C)c4)C3=O)cc2)CC1 | 13 (active)
18 | COC(=O)c1cc(NC(=O)c2cccnc2)ccc1N1CCOCC1 | inactive
19 | Cc1c(C(=O)NCCCc2ccccc2)cccc1[N+](=O)[O-] | inactive
20 | O=C(Nc1cccc([N+](=O)[O-])c1)N1CCc2ccccc2C1 | 7 (active)
21 | CCCCS(=O)c1snnc1C (stereo not given) | inactive
22 | Cc1cc(-c2csc(N)n2)c(C)n1Cc1ccccc1 | inactive

Row | SMILES | B-score
23 | CCOC(=O)c1cnc(-n2nc(C)cc2C)nc1NNc1cc(C)nc(-c2ccccc2)n1 | inactive
24 | CCOC(=O)c1ccc(NC(=O)CSc2nnc(COc3ccccc3OC)n2C)cc1 | inactive
25 | CSc1ccc(S(=O)(=O)N2CCC(C(=O)NCc3ccncc3)CC2)cc1 | inactive
26 | COc1ccc(/C=C/C(=O)Nc2ccc(C34CC5CC(CC(O)(C5)C3)C4)cc2)cc1OC | inactive
27 | CCC1Sc2ccc(S(=O)(=O)CCC(=O)NCc3cccs3)cc2NC1=O (stereo not given) | inactive
28 | NS(=O)(=O)c1ccc(NC(=S)Nc2ccc(Br)c(Cl)c2)cc1 | 8 (active)
29 | CCCCCCOC(=O)NCC(O)c1ccccc1 (stereo not given) | inactive
30 | CCc1noc(C)c1C(=O)Nc1nc2ccc(OC)cc2s1 | inactive
31 | COc1cc(C(C(=O)NC2CCCC2)N(Cc2ccccc2)C(=O)c2snc(C(N)=O)c2N)ccc1O (stereo not given) | inactive
32 | O=[N+]([O-])c1ccc(O)c(/C=N/Nc2ccccc2[N+](=O)[O-])c1 | 9 (active)
33 | Cc1cccc(-n2cc(CN3CCN(C(=O)c4ncn[nH]4)CC3)c(-c3cccc(F)c3)n2)c1 | 10 (active)
34 | CN1CCN(C2=NCCO2)CC1 | inactive
35 | Cc1cccc(NC(=S)Nc2ccc(Cl)c(Cl)c2)c1 | 7 (active)
36 | O=C(CC(NCCN1CCOCC1)C(=O)O)Nc1cccc(Cl)c1 (stereo not given) | inactive
37 | COc1ccc(C2NC(=O)C(=O)/C2=C(\O)c2ccc(Cl)cc2)cc1OC (stereo not given) | inactive
38 | COc1ccc(C(CNC(=O)c2ccc(S(=O)(=O)Nc3ccccc3C)cc2)N2CCOCC2)cc1 (stereo not given) | inactive
39 | COc1ccc(/C=C(/NC(=O)c2ccc(C)cc2)c2nc3ccccc3[nH]2)cc1OC | inactive
40 | COC(=O)c1nc(NC(=O)c2ccc(C(C)(C)C)cc2)n[nH]1 | inactive
41 | O=C(COC(=O)/C(=C/c1cccs1)c1cccs1)NCc1ccccc1Cl | 7 (active)
42 | CCC(=O)N1CCC(C(N)=O)(N2CCCCC2)CC1 | inactive
43 | CCN=C1S/C(=C\c2cc(Br)ccc2OCC(=O)OCC)C(=O)N1CC | inactive
44 | N#Cc1c(-c2ccccc2)c(-c2ccccc2)n[nH]c1=O | inactive

Row | SMILES | B-score
45 | C=CCn1c(SCc2ccc(C(=O)NCCO)cc2)nc2ccccc2c1=O | inactive
46 | COc1ccc(CCNS(=O)(=O)c2cccc([N+](=O)[O-])c2)cc1 | inactive
47 | CCC(C)N1C(=O)S/C(=C/c2ccc(Sc3nc4ccccc4[nH]3)o2)C1=O (stereo not given) | 13 (active)
48 | CCOC(=O)c1c(NC(=O)CCCN2CCOCC2)sc2c1CC(C)(C)OC2 | inactive
49 | CCn1cnc2scc(-c3ccc(C)c(C)c3)c2c1=O | inactive
50 | CCNC(=S)N(CCN(CC)CC)Cc1cc2cc3c(cc2[nH]c1=O)OCO3 | inactive
51 | COc1cc(NC(=S)NCc2ccco2)c(OC)cc1Cl | inactive
52 | CCOC(=O)C(C)Sc1nc2ccccc2c(=O)n1CC1CCCCC1 (stereo not given) | 7 (active)
53 | COc1ccc2c(c1)c(=O)c(C(=O)c1ccc(Cl)cc1)cn2CC(=O)Nc1ccc(F)cc1 | inactive
54 | Cc1ccc2c(Cl)c(C(=O)Nc3nn[nH]n3)sc2c1 | inactive
55 | C=CCn1c(-c2ccc3[nH]c(C)c(C)c3c2)n[nH]c1=S | inactive
56 | COc1cccc(CNCCc2c[nH]c3ccccc23)c1OCc1ccccc1F | 8 (active)
57 | CC(=O)Oc1ccccc1C(=O)Nc1ncc([N+](=O)[O-])s1 | 7 (active)
58 | CCOc1cc2c(Cl)ncnc2c(OCC)c1OCC | inactive
59 | Cc1cc(O)ccc1NC1=CC(=O)CC(C)(C)C1 | inactive
60 | CCOC(=O)c1cc2sccc2n1Cc1ccc(C#N)cc1 | inactive
61 | O=C(/C=C/c1ccc(F)cc1)Nc1cccc(S(=O)(=O)Nc2cccc(C(F)(F)F)c2)c1 | inactive
62 | COC(=O)[C@H](Cc1ccccc1)NC(=O)Nc1ccc(OC)cc1 | inactive
63 | CCC(=O)NC(Nc1nc2ccc(C)cc2s1)(C(=O)OC)C(F)(F)F (stereo not given) | inactive
64 | CCOc1ccc(S(=O)(=O)N2CCC(C(=O)OCc3ccc(OC)cc3)CC2)cc1 | inactive
65 | CS(=O)(=O)c1ccc(Cl)c(NC(=O)COC(=O)c2cccc(S(=O)(=O)N3CCCC3)c2)c1 | inactive
